PubChem BioAssay (NCATS)
Inconclusive results are not listed. Activity calls are given as the source filed them. Unless noted, calls follow the shape of the dose curve; as a rule, active = well fitted curve in either direction with a large enough effect (not every such curve was filed as active); inconclusive = small, poorly fitted or top-dose-only effect, or another doubt; inactive = flat fitted curve, though single readings scatter.

How the values were obtained:
[1] = target: Cytochrome P450 3A4 (Homo sapiens) (UniProt P08684); experiment: qHTS Assay for Inhibitors and Substrates of Cytochrome P450 3A4 (AID 884; active = well fitted curve in the direction sought with a large enough effect; an effect the other way counts as inactive or inconclusive; also: % is scaled to controls: 0 for no effect and ±100 for the full control effect; nearly all actives have a fitted effect of over 50% in size)
Cytochrome P450 3A4 (Homo sapiens), sequence (P08684 whole entry, looked up): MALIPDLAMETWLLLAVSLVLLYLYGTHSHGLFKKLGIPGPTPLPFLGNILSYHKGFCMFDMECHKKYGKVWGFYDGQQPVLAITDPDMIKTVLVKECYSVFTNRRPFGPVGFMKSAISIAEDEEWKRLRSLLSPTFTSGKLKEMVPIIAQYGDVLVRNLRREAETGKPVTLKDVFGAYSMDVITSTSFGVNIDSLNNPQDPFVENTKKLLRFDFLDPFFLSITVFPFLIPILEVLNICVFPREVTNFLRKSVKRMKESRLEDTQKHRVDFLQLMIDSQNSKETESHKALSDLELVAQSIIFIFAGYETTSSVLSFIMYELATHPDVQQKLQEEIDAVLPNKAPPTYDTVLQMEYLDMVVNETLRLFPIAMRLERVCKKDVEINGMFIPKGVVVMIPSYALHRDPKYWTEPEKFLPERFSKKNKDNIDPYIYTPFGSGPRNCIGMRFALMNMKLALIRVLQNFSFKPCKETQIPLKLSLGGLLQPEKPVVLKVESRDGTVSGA
Summary of the method: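 20 nM human CYP3A4 with 25 uM Luciferin-PPXE (at KM) in 200 mM KPO4, preincubated 10 min with compound; NADPH regeneration started a 60 min RT reaction. Luciferin detected by luminescence, normalized to 57 uM ketoconazole as full inhibition.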

[2] = Confirmation and Secondary Assay for Modulators of Hemoglobin Beta Chain Splicing at IVS2 654 locus (AID 910; active = well fitted curve in the direction sought with a large enough effect; an effect the other way counts as inactive or inconclusive;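 also: HeLa cells stably carrying EGFP split by mutant beta-globin IVS2-654 intron; % of control where 0% means no effect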)
Summary of the method: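 HeLa cells stably expressing EGFP interrupted by β-globin IVS2-654 intron, seeded overnight in Opti-MEM/2% FCS, then treated 2 days at 37 °C. Restored splicing read as total peak GFP intensity per well by laser scanning cytometry (488 nm excitation, 500–520 nm emission); 500 nM antisense PNA as control.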

[3] = Confirmation and Secondary Assay for Modulators of Hemoglobin Beta Chain Splicing at IVS2 705 locus (AID 930; active = well fitted curve in the direction sought with a large enough effect; an effect the other way counts as inactive or inconclusive;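 also: HeLa cells stably expressing the EGFP-705 splicing reporter; GFP fluorescence per well restored by corrected splicing of the IVS2-705 intron in EGFP; % of control where 0% means no effect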)
Summary of the method: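 Read-out: total peak GFP fluorescence per well (488 nm excitation, 500-520 nm emission) by laser-scanning cytometry. Cells: HeLa EGFP-705 splicing reporter, 2 days compound exposure in Optimem/2% FCS.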

[4] = qHTS Assay for Lipid Storage Modulators (AID 1519; calls by dose curve); settings: Drosophila S3 cells, BODIPY lipid droplet/cell ratio, laser cytometry, cells loaded with oleic acid; for activity change, negative = inhibition: at 57.5 µM (top of the series)
Summary of the method: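 Cells seeded at 5,000 per well were treated with compounds over a concentration series and loaded with oleic acid (400 uM, as added). Lipid droplet fluorescence (488 nm excitation, 500-530 nm channel) was read by laser-scanning cytometry and normalized to 20 uM Triacsin C.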

[5] = target: Ubiquitin carboxyl-terminal hydrolase 1 (Homo sapiens) (UniProt O94782); experiment: Inhibitors of USP1/UAF1: Pilot qHTS (AID 504865; active = well fitted curve in the direction sought with a large enough effect; an effect the other way counts as inactive or inconclusive; also: nearly all actives have a fitted effect of over 35% in size; also: potency is read from the fitted curve at half-maximal effect)
Ubiquitin carboxyl-terminal hydrolase 1 (Homo sapiens), sequence (O94782 whole entry, looked up): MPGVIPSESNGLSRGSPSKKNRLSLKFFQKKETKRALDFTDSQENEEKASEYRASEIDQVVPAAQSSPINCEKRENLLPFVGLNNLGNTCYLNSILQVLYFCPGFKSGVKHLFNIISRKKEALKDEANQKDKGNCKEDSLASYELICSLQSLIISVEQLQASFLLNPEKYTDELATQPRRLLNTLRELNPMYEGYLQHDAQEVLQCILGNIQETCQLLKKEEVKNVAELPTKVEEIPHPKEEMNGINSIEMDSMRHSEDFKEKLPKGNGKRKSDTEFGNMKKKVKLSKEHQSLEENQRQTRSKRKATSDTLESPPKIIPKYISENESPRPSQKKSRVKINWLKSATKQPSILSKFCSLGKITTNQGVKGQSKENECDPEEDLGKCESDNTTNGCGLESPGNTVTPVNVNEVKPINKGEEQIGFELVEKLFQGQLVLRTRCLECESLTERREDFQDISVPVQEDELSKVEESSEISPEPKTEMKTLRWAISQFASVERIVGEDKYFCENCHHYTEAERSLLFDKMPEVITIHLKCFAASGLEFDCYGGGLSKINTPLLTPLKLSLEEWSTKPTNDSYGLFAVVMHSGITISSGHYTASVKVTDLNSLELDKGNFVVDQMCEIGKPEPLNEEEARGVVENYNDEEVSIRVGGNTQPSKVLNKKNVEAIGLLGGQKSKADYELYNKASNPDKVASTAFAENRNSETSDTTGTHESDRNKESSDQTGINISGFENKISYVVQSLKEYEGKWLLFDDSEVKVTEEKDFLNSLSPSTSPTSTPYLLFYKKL
Summary of the method: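 1nM USP1/UAF1 + cpd, 15 min RT; start w/ Ub-Rho 150nM final; kinetic FL 480/540 nm, 6 reads q60 s. Buffer 50mM HEPES pH 7.8, 0.5mM EDTA, 1mM TCEP, 0.01% Tween-20, 0.1 mg/ml BSA.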

[6] = target: Glutathione peroxidase 1 (Homo sapiens) (UniProt P07203); experiment: Primary qHTS Assay for Inhibitors of Recombinant Selenoprotein Glutathione Peroxidase 1 (GPX1) (AID 1845191; active = well fitted curve in the direction sought with a large enough effect; an effect the other way counts as inactive or inconclusive; also: nearly all actives have a fitted effect of over 65% in size); settings: outcome: dose series up to 48.8 µM unless noted
Glutathione peroxidase 1 (Homo sapiens), sequence (P07203 whole entry, looked up): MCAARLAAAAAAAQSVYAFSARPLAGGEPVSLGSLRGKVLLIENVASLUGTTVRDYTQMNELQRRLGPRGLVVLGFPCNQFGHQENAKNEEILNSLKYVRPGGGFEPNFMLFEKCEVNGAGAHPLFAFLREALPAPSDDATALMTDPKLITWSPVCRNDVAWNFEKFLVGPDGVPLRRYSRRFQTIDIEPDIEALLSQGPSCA
Summary of the method: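 GR-coupled assay: compounds preincubated 30 min at room temperature with GPX1, then reaction started with CHP; final 10 nM GPX1, 1 mM GSH, 0.5 mM CHP, 0.5 mM NADPH, 100 nM GR, 0.01% BSA, pH 7.5 Tris buffer. NADPH fluorescence (340/450 nm) read at 0 and 15 min.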

[7] = qHTS profiling for inhibitors of Plasmodium falciparum proliferation (AID 504749; active = well fitted curve in the direction sought with a large enough effect; an effect the other way counts as inactive or inconclusive;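 also: 0% = DMSO vehicle and full inhibition = artemisinin control; nearly all actives have a fitted effect of over 60% in size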); settings: P. falciparum in erythrocytes, SYBR Green DNA, 72 h, at 28.7 µM (top of the series)
Summary of the method: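 P. falciparum-infected erythrocytes (0.3% parasitemia, 2.5% hematocrit) incubated with compound 72 h at 37 C, 5% CO2. Parasite DNA detected by SYBR Green after lysis, overnight at room temperature; normalised to 0.29 uM artemisinin and DMSO.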

[8] = target: Lysosomal acid glucosylceramidase (Homo sapiens) (UniProt P04062); experiment: Glucocerebrosidase-p2 (AID 348; in the data active = potency below about 10 µM; also: potency is read from the fitted curve at half-maximal effect); settings: purified GBA, blue fluorogenic substrate, 40 min
Lysosomal acid glucosylceramidase (Homo sapiens), sequence (P04062 whole entry, looked up): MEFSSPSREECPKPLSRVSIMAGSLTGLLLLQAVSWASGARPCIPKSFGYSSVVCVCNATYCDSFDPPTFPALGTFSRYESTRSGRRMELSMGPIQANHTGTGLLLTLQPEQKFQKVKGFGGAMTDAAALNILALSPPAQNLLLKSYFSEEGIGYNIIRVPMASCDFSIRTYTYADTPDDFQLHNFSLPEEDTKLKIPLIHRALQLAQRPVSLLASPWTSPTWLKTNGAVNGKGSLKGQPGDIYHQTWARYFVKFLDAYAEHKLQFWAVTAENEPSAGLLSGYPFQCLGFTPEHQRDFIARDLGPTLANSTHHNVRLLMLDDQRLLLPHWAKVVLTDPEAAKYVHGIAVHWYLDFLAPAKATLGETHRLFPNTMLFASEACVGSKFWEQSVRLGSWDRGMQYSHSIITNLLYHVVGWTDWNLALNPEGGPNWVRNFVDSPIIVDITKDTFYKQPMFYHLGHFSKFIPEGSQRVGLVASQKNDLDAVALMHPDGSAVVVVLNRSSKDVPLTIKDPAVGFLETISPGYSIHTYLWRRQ
Summary of the method: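 Compounds titrated from 0.6 nM upwards against 0.2 nM enzyme in pH 5.9 citric acid/KH2PO4, taurocholate, tween-20; blue fluorogenic substrate 80 uM, 40 min room temperature, stopped and read Ex 365/Em 440 for AC50.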

[9] = AP1 Signaling Pathway (AID 357); settings: ME-180 AP-1-bla reporter, EGF-induced, beta-lactamase ratio, 5 h; at 7.69 µM (top of the series) unless noted;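 also: ME-180 reporter cells stimulated with EGF at its EC50 level; % is scaled to controls: 0 for no effect and ±100 for the full control effect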
Summary of the method: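 A ratiometric CCF4 readout (405 nm excitation; 460 and 530 nm emission) quantified AP-1-driven beta-lactamase in ME-180 cells after 5 h with compound and EC50 EGF; AC50 values were derived for activators and inhibitors.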

[10] = NFAT Signaling Pathway (AID 444); settings: Jurkat NFAT-bla M1, carbachol, beta-lactamase ratio, 5 h; at 7.69 µM (top of the series) unless noted;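 also: carbachol stimulus at about its EC50 of 1 µM final; % is scaled to controls: 0 for no effect and ±100 for the full control effect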
Summary of the method: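 Jurkat cells with NFAT-driven β-lactamase reporter and co-expressed M1 receptor, stimulated with carbachol (final 1 uM, ~EC50), compound titration, 5 h at 37 °C. CCF4 loaded 1 h at RT; 460/530 nm ratio gave %activity and AC50.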

[11] = Stat Signaling Pathway (AID 446); settings: ME-180 SIE beta-lactamase reporter, IL-6 stimulated, 5 h; at 7.69 µM (top of the series) unless noted;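 also: ME-180 cervical cancer cells given 40 pM IL-6 alongside compound; SIE-controlled beta-lactamase reporter measured as 460/530 nm FRET emission ratio; % is scaled to controls: 0 for no effect and ±100 for the full control effect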
Summary of the method: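 Screening format detects activators and inhibitors alike: ME-180 SIE-bla cells stimulated at 40 pM IL-6 for 5 hrs with compound, then dual-emission beta-lactamase read at 405 nm excitation.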

[12] = target: Glucocorticoid receptor (Homo sapiens) (UniProt P04150); experiment: GR-GFP Redistribution (AID 450;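 active = compounds whose dose series gives a full or clear partial fitted curve of increased nuclear translocation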; also: potency is read from the fitted curve at half-maximal effect); settings: U2OS GR-GFP nuclear translocation, laser cytometry, 2 h
Glucocorticoid receptor (Homo sapiens), sequence (P04150 whole entry, looked up, the tested form may be a part): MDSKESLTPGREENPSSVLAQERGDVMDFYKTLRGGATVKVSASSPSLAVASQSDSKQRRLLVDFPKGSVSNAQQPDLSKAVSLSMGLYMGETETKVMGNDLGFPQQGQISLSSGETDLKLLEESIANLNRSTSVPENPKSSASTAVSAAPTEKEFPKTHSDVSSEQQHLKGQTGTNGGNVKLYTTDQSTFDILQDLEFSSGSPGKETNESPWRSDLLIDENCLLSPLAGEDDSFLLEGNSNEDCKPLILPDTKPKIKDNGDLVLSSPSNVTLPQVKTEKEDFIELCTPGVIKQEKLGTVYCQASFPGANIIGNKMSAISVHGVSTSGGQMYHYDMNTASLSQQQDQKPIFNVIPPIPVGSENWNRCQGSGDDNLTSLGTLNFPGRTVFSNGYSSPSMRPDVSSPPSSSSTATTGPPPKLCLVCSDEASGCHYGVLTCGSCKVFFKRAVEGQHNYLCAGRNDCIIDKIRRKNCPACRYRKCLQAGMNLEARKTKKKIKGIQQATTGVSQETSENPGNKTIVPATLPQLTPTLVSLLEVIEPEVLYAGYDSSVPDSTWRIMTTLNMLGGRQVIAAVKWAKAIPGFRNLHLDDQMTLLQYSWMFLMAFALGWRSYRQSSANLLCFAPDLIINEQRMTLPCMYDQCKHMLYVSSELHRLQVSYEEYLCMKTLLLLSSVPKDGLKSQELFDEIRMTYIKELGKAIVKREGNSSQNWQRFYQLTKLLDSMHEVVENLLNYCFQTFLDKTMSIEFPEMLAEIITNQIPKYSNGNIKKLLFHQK

[13] = target: Glucocorticoid receptor (Homo sapiens) (UniProt P04150); experiment: GR-EFC Redistribution (AID 451; calls by dose curve; also: potency is read from the fitted curve at half-maximal effect); settings: CHO-K1 GR-EFC translocation, beta-gal luminescence, 2 h
Summary of the method: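 CHO-K1 cells expressing nuclear EA and GR-ED fragments of b-gal; compounds titrated up to 46 uM final, 2 h at 37 C. GR nuclear translocation read as complemented b-gal luminescence after 1 h RT detection.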

[14] = target: Mitogen-activated protein kinase 10 (Mus musculus) (UniProt Q61831); experiment: JNK3 AlphaScreen Assay (AID 530);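 also: kinase came from lysate of stimulated human HepG2 cells; signal reports phosphorylation of biotinylated GST-cJun 1-79 at Ser73 with 10 µM ATP; % is scaled to controls: 0 for no effect and ±100 for the full control effect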
Summary of the method: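 Pre-activated (IL-1β/TNFα) JNK3 in HepG2 lysates phosphorylates biotin-GST-cJun(1-79), 10 uM ATP; anti-phospho-cJun(Ser73) AlphaScreen read at room temperature, pH 7.6 Tris buffer. Compounds pre-incubated 15 min as titrations.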

[15] = target: 3',5'-cyclic-AMP phosphodiesterase 4B (Homo sapiens) (UniProt Q07343); experiment: qHTS Assay for Inhibitors of PDE-IV (AID 607; active = well fitted activation curve with a large enough effect in the main read-out, with a control signal flat, not every such curve was filed as active; also: % of control where 0% means no effect)
3',5'-cyclic-AMP phosphodiesterase 4B (Homo sapiens), sequence (Q07343 whole entry, looked up): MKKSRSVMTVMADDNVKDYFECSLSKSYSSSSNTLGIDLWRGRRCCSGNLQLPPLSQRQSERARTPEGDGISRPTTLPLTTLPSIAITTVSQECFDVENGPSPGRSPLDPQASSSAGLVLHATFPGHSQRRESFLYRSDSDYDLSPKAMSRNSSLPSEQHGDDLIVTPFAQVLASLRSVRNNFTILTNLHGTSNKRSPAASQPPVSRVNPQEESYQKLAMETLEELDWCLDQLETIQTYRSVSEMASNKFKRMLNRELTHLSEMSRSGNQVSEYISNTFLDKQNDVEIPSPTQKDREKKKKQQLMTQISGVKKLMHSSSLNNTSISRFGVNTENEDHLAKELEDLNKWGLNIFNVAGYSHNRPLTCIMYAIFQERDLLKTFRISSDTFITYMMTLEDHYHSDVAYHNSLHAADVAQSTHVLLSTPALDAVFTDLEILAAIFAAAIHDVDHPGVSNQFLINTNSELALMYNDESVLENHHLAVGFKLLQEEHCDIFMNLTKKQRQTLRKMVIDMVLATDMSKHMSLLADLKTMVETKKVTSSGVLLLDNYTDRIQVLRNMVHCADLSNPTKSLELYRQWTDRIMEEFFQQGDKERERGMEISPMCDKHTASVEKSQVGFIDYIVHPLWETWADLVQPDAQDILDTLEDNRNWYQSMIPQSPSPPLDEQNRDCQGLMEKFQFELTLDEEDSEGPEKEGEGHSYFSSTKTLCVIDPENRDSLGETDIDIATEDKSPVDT
Summary of the method: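 The readout is membrane depolarisation from a cAMP-sensing CNG channel, detected with a potential dye at ex 535/em 590. Cells were HEK293-derived (endogenous PDE-IV) at 1000 cells/well, titrated up to 22.9 uM final.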

[16] = target: Cytochrome P450 1A2 (Homo sapiens) (UniProt P05177); experiment: p450-cyp1a2 (AID 410; calls by dose curve; also: potency is read from the fitted curve at half-maximal effect;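 as to activity change, negative = inhibition: -100% = full effect of reference inhibitor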)
Cytochrome P450 1A2 (Homo sapiens), sequence (P05177 whole entry, looked up): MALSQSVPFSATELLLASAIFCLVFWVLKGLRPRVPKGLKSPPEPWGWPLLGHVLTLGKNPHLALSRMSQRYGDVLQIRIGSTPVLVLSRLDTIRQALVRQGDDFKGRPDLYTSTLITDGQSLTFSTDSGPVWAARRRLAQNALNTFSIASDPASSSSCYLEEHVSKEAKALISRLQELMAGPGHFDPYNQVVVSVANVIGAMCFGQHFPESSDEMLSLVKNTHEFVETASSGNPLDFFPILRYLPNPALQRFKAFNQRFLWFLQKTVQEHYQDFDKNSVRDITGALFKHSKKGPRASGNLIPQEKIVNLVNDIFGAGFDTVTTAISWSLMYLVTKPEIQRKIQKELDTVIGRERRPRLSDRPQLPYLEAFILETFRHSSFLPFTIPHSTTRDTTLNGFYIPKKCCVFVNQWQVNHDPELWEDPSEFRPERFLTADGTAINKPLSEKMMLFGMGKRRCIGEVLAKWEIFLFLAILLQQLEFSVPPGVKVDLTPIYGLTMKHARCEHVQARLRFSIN
Summary of the method: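 Luminescent readout of luciferin formed from Luciferin-ME by human CYP1A2; data normalized against complete inhibition by 57 uM furafylline. Enzyme 20nM, substrate 100uM at Km, 100mM KPO4 buffer, 60 min reaction at room temperature.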

[17] = target: Cytochrome P450 3A4 (Homo sapiens) (UniProt P08684); experiment: qHTS Assay for Activators of Cytochrome P450 3A4 (AID 885; active = well fitted curve in the direction sought with a large enough effect; an effect the other way counts as inactive or inconclusive; also: nearly all actives have a fitted effect of over 65% in size)
Summary of the method: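 Steps: enzyme/substrate mix dispensed; compound added, 10 min RT; NADPH regeneration solution added, 60 min RT; luciferin detection buffer stops reaction; 20 min later luminescence measured.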

[18] = measured here: cell count channel max response
[19] = measured here: lipid channel max response

C[N+](C)(C)CC(O)CC(=O)O (centres undefined)
21.4%: max response [4, 19]
12.3%: max response [4, 18]
inactive: Potency [1] | Potency [2] | outcome [3] | activity change, negative = inhibition [4] 3.18% | Potency [5] | outcome [6] | activity, negative = inhibition ([7]; parasite line A) 14.7% | activity, negative = inhibition ([7]; parasite line B) 11.5%

N#Cc1ccccc1-c1ccc2ncnc(NCc3cccs3)c2c1
-0.129%: max response [4, 19]
0.851%: max response [4, 18]
inactive: Potency [8] > 11.4 µM | activity change, negative = inhibition [9] -0.438% | activity change, negative = inhibition [10] 20.9% | activity, negative = inhibition [11] -2.46% | Potency [12] > 46 µM | Potency [13] > 46 µM | Potency [14] | Potency [15] | activity change, negative = inhibition [4] 2.64%

C=CC(C)(O)CCC=C(C)C (centres undefined)
-25.1%: max response [4, 19]
-17.5%: max response [4, 18]
inactive: Potency [14] | Potency [1] | activity change, negative = inhibition [4] -9.56% | Potency [5]

COCCn1c(=O)c(C)nc2cnc(Nc3ccccc3)nc21
inactive: Potency [8] > 11.4 µM | activity change, negative = inhibition [9] -18.1% | activity change, negative = inhibition [10] 15.1% | activity, negative = inhibition [11] 3.38% | Potency [12] > 9.22 µM | Potency [13] > 46 µM | Potency [14] | Potency [15] | activity change, negative = inhibition [4] -1.55% | Potency [5]
-5.32%: max response [4, 18]
-10.4%: max response [4, 19]

CN1CCN(c2ncc3nc(-c4cccc(C#N)c4)c(=O)n(CCC#N)c3n2)CC1
-1.32%: max response [4, 18]
inactive: Potency [8] > 11.4 µM | activity change, negative = inhibition [9] -12.4% | Potency [16] | activity change, negative = inhibition [10] 17.8% | activity, negative = inhibition [11] 19.4% | Potency [12] > 9.22 µM | Potency [13] > 46 µM | Potency [14] | Potency [15] | activity change, negative = inhibition [4] 4.89% | Potency [5]
1.31%: max response [4, 19]

N#Cc1cccc(-c2ccc3ncnc(NCc4ccccc4)c3c2)c1
active: Potency [16] 0.1 µM | Potency [5] 15.8 µM
inactive: Potency [8] > 11.4 µM | activity, negative = inhibition [11] -18.2% | Potency [12] > 46 µM | Potency [13] > 46 µM | Potency [14] | Potency [17] | activity change, negative = inhibition [4] -0.0166%
2.9%: max response [4, 19]
4.36%: max response [4, 18]

C=C(C)[C@H]1CC=C(C)C(=O)C1
-15.9%: max response [4, 19]
-28%: max response [4, 18]
inactive: Potency [14] | Potency [1] | activity change, negative = inhibition [4] -4.73% | Potency [5]
